Data taken from PubChem BioAssay (EPA / NIEHS).
Records with an inconclusive call do not appear. More than one record can exist for a structure, and the calls need not agree. The source made the active and inactive calls. How the source made its calls, unless noted: active means hit-call score of the fitted dose curve at least 0.9, where 1 is the maximum; inactive means score below 0.9.

Experiments:
[1] = CCTE_Shafer_MEA_acute_cross_correlation_area: CCTE's Neural Acute Assay for Area of Cross Correlation, Shafer Lab (AID 2284024);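 further: area under pooled inter-electrode spike cross-correlation near zero lag as percent change from own baseline; curves fitted for loss of cross-correlation area so actives lower synchrony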
Procedure, shortened: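 Primary rat cortical neurons on 48-well MEA plates (16 electrodes/well) were recorded 40 min at baseline on DIV 13 or 15, then 40 min with compound (0.03-40 uM) at 37 C; cross-correlation area expressed as percent change from baseline.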

[2] = CCTE_Shafer_MEA_acute_synchrony_index: CCTE's Neural Acute Assay for Synchrony, Shafer Lab (AID 2284027);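 further: network synchrony index of spontaneous spiking in primary rat cortical neurons on MEAs; fitted for loss of signal so actives lower synchrony relative to DMSO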
Procedure, shortened: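 Primary rat cortical neurons on 16-electrode MEA wells were recorded 40 min at baseline (DIV 13 or 15) and 40 min after compound (0.03-40 uM) at 37 C. Synchrony index (0-1) expressed as percent change from baseline, versus DMSO.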

[3] = molecular target: Estrogen receptor (Homo sapiens) (UniProt P03372); test: CCTE_Deisenroth_AIME_384WELL_LUC_Active: CCTE's 384-well Estrogen Receptor Transactivation Assay with AIME metabolic competence (ERTA luciferase; metabolism positive), Deisenroth Lab (AID 2284030; active means hit-call score of the fitted dose curve at least 0.9, where 1 is the maximum)
Chain of Estrogen receptor (Homo sapiens) (P03372 whole entry, looked up): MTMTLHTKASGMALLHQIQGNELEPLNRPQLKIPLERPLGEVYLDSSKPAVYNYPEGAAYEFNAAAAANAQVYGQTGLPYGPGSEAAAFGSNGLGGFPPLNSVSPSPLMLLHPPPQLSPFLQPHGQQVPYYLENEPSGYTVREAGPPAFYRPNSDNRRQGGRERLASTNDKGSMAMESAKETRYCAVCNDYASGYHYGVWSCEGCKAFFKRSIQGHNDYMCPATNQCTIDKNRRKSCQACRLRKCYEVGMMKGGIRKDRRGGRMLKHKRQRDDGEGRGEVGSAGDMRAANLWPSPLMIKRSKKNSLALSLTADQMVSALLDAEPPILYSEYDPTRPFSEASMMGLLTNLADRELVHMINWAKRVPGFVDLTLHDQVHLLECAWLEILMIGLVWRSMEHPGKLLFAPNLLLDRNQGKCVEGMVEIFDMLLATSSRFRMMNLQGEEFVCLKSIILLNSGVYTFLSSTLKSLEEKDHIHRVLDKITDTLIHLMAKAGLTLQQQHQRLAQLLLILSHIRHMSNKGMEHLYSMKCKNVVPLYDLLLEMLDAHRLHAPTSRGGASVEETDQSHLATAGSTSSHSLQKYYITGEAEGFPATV
Procedure, shortened: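 Test chemicals (10-point series, 0.002 - 200 uM) were preincubated 2 hours with alginate-immobilized phenobarbital/beta-naphthoflavone-induced male Sprague Dawley rat liver S9; conditioned medium then went onto VM7Luc4E2 breast cells for 24 hour. Luciferase gain-of-signal fitted relative to 17beta-estradiol.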

[4] = CCTE_Shafer_MEA_dev_per_burst_spike_percent: CCTE's Neural Network Formation Assay for Percent of Spikes in a Burst, Shafer Lab (AID 2284032);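 on AC50: fitted as a decrease in burst spike percentage below DMSO baseline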
Procedure, shortened: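 Rat primary cortical neurons on 16-electrode MEA wells, dosed from plating day 0 for 12 days with renewal on DIV 5 and 9; spikes-in-bursts percentage averaged over bursting electrodes, collapsed as AUC across days 5, 7, 9, 12; loss direction versus DMSO.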

[5] = molecular target: Estrogen receptor (Homo sapiens) (UniProt P03372); test: CCTE_Deisenroth_AIME_384WELL_LUC_Inactive: CCTE's 384-well Estrogen Receptor Transactivation Assay without AIME metabolic competence (ERTA luciferase; metabolism negative), Deisenroth Lab (AID 2284038; active means hit-call score of the fitted dose curve at least 0.9, where 1 is the maximum;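 further: VM7Luc4E2 breast cells given medium preincubated 2 h with S9-free microspheres; hits raise estrogen receptor luciferase signal so potencies reflect agonists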)
Procedure, shortened: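 Chemicals (10-point series, 0.002 - 200 uM) were incubated 2 hours with alginate-water microsphere lids lacking S9, then the conditioned medium was transferred to VM7Luc4E2 breast cells for 24 hour. Luciferase induction was read by bioluminescence, fitted upward relative to 17beta-estradiol.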

[6] = CCTE_Deisenroth_AIME_384WELL_CTox_Inactive: Cytotoxicity Assessment (CTOX) in CCTE's 384-well Estrogen Receptor Transactivation Assay without AIME metabolic competence (metabolism negative), Deisenroth Lab (AID 2284039; active means hit-call score of the fitted dose curve at least 0.9, where 1 is the maximum;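 further: cell viability via live-cell protease substrate cleaved to fluorescent probe; cells exposed 24 h to medium preincubated 2 h with alginate-water beads without S9; loss of fluorescence signal means loss of viability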)
Procedure, shortened: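 Metabolism-negative arm: chemicals (10-point, 0.002 - 200 uM) preincubated 2 h with alginate-water lids, medium moved onto VM7Luc4E2 cells for 24 h. Fluorescent live-cell protease readout; bidirectional curve fit.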

[7] = CCTE_Shafer_MEA_dev_active_electrodes_number: CCTE's Neural Network Formation Assay for Number of Active Electrodes, Shafer Lab (AID 2284040; active means hit-call score of the fitted dose curve at least 0.9, where 1 is the maximum;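 on AC50: potency for loss of active electrodes versus DMSO so lower counts are hits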)
Procedure, shortened: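 Rat cortical primary cultures, 1.5 x 10^5 cells/well, PEI-coated MEA, laminin drop. Continuous exposure DIV 0–12; full media/compound change DIV 5, 9. Readout: electrodes with mean firing ≥5 spikes/min; AUC across days; loss vs DMSO.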

[8] = molecular target: Estrogen receptor (Homo sapiens) (UniProt P03372); test: CCTE_Deisenroth_AIME_384WELL_LUC_Shift: CCTE's 384-well Estrogen Receptor Transactivation Assay with AIME metabolic competence data shift (ERTA luciferase; difference in metabolism positive and negative), Deisenroth Lab (AID 2284041);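 further: shift is response with S9 minus without S9 so positive means metabolism raised ER signal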
Procedure, shortened: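 Chemicals (0.002–200 uM, 10 points) pre-incubated 2 h with alginate-encapsulated induced male Sprague Dawley rat liver S9 or S9-free, then medium applied 24 h to VM7Luc4E2 cells; luciferase. Endpoint is per-concentration difference, S9-positive minus negative.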

[9] = CCTE_Shafer_MEA_dev_burst_rate: CCTE's Neural Network Formation Assay for Burst Rate, Shafer Lab (AID 2284042);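 on AC50: potency for loss of burst rate below DMSO control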
Procedure, shortened: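 Cells plated, treated day 0; recorded DIV 5, 7, 9, 12; fed and re-treated DIV 5, 9. Endpoint: bursts per recording time, active-electrode well mean, trapezoidal AUC, fitted in decreasing direction against DMSO baseline.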

[10] = CCTE_Shafer_MEA_dev_per_burst_interspike_interval: CCTE's Neural Network Formation Assay for Burst Interspike Interval, Shafer Lab (AID 2284044);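 further: mean spike spacing inside bursts as AUC over recordings on days 5 7 9 12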
Procedure, shortened: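 Rat cortical primary cultures, 16 electrodes/well; compound from plating, renewed with full media change DIV 5 and 9. Spikes via adaptive detector; per-burst ISI well-mean over active bursting electrodes; AUC of DIV 5/7/9/12 recordings; loss-direction fit vs DMSO.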

[11] = CCTE_Shafer_MEA_dev_burst_duration_mean: CCTE's Neural Network Formation Assay for Mean Burst Duration, Shafer Lab (AID 2284045)
Procedure, shortened: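 Primary rat cortical neurons on 48-well 16-electrode MEA plates, exposed from day 0 with renewal at DIV 5 and 9; spontaneous activity recorded on days 5, 7, 9, 12. Well-mean burst duration across bursting electrodes, collapsed as trapezoidal AUC; DMSO baseline.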

[12] = CCTE_Shafer_MEA_dev_interburst_interval_mean: CCTE's Neural Network Formation Assay for Mean Interburst Interval, Shafer Lab (AID 2284046);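 further: well-mean interburst interval of bursting electrodes as AUC over four recording days; curve fitted for decrease in interburst interval relative to DMSO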
Procedure, shortened: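 Developing rat cortical networks on 48-well MEAs receive compound from the day of plating. Burst intervals from each active electrode are averaged per well, and AUC over the recording days is fitted in the negative direction against DMSO.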

[13] = CCTE_Shafer_MEA_dev_inter_network_spike_interval_mean: CCTE's Neural Network Formation Assay for Mean Inter-network Spike Interval, Shafer Lab (AID 2284047)
Procedure, shortened: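 Rat cortical cultures, 1.5 x 10^5 cells/well on 48-well MEA plates; continuous exposure days 0–12, medium and compound refreshed DIV 5, 9. Mean time between consecutive network-spike peaks; AUC across DIV 5/7/9/12; DMSO baseline, negative fitting direction.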

[14] = CCTE_Shafer_MEA_dev_network_spike_number: CCTE's Neural Network Formation Assay for Number of Network Spikes, Shafer Lab (AID 2284048);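 further: synchronized bursts across electrodes counted on days 5 7 9 12 and integrated as AUC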;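 on AC50: fit as a loss of signal meaning fewer network spikes than DMSO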
Procedure, shortened: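 Primary rat cortical neurons on PEI/laminin 48-well MEA plates, dosed from plating day 0 for 12 days, renewed at DIV 5 and 9. Network spike counts recorded DIV 5, 7, 9, 12, collapsed as trapezoidal AUC; DMSO baseline.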

[15] = molecular target: Estrogen receptor (Homo sapiens) (UniProt P03372); test: CCTE_Deisenroth_AIME_96WELL_LUC_Active: CCTE's 96-well Estrogen Receptor Transactivation Assay with AIME metabolic competence (ERTA luciferase; metabolism positive), Deisenroth Lab (AID 2284023; active means hit-call score of the fitted dose curve at least 0.9, where 1 is the maximum)
Procedure, shortened: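 Chemicals pre-incubated 2 h with alginate-immobilized phenobarbital/beta-naphthoflavone-induced male Sprague Dawley rat liver S9, then medium transferred to VM7Luc4E2 cells for 24 h luciferase read-out. 10-point series 0.002 - 200 uM; fitted relative to 17beta-estradiol.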

[16] = molecular target: Estrogen receptor (Homo sapiens) (UniProt P03372); test: CCTE_Deisenroth_AIME_96WELL_LUC_Inactive: CCTE's 96-well Estrogen Receptor Transactivation Assay without AIME metabolic competence (ERTA luciferase; metabolism negative), Deisenroth Lab (AID 2284025; active means hit-call score of the fitted dose curve at least 0.9, where 1 is the maximum)
Procedure, shortened: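 VM7Luc4E2 breast cells, luciferase read 24 h after dosing with medium pre-incubated 2 h on alginate-water lids (metabolism negative). 10-point series 0.002–200 uM, single technical replicate, n≥4; fit relative to 17beta-estradiol.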

[17] = CCTE_Deisenroth_AIME_96WELL_CTox_Inactive: Cytotoxicity Assessment (CTOX) in CCTE's 96-well Estrogen Receptor Transactivation Assay without AIME metabolic competence (metabolism negative), Deisenroth Lab (AID 2284029; active means hit-call score of the fitted dose curve at least 0.9, where 1 is the maximum)
Procedure, shortened: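 Chemicals (10-point series, 0.002-200 uM) were incubated 2 h with alginate-water microspheres lacking S9. The conditioned medium was then transferred onto VM7Luc4E2 cells for 24 h. Viability was measured by protease-substrate cleavage to a fluorescent probe, with loss of signal fitted bidirectionally; n≥4 experimental replicates.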

[18] = CCTE_Deisenroth_AIME_384WELL_CTox_Active: Cytotoxicity Assessment (CTOX) in CCTE's 384-well Estrogen Receptor Transactivation Assay with AIME metabolic competence (metabolism positive), Deisenroth Lab (AID 2284037; active means hit-call score of the fitted dose curve at least 0.9, where 1 is the maximum;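 further: chemicals first conditioned 2 h by alginate-bound induced rat liver S9 before cells; activity means signal loss indicating cell death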)
Procedure, shortened: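 Chemicals pre-incubated 2 hours with alginate-immobilised phenobarbital/beta-naphthoflavone-induced male Sprague Dawley rat liver S9, then conditioned medium applied 24 hour to VM7Luc4E2 cells. Viability by fluorogenic protease substrate; 10-point series 0.002 - 200 uM.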

[19] = CCTE_Shafer_MEA_dev_network_spike_peak: CCTE's Neural Network Formation Assay for Mean Number of Electrodes in Network Spike, Shafer Lab (AID 2284049);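 on AC50: fitted for loss of signal meaning fewer electrodes in network spikes than DMSO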
Procedure, shortened: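 Network-spike peak electrode count from recordings on days 5, 7, 9 and 12 was combined as trapezoidal area under the curve. Rat cortical cultures were treated continuously from plating, with compound renewed at each feed (DIV 5, 9); fits versus DMSO.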

Measured: AC50

Cc1c(F)c(F)c(COC(=O)C2C(/C=C(\Cl)C(F)(F)F)C2(C)C)c(F)c1F (stereo unspecified)
active: [1] 0.0953 µM | [2] 0.433 µM | [4] 1.83 µM | [7] 10 µM | [9] 0.716 µM | [14] 0.311 µM
not listed: [15] | [16] | [17] | [18] | [19]
inactive: all other assays above

CC(C)Oc1cc(-n2nc(C(C)(C)C)oc2=O)c(Cl)cc1Cl
inactive: [1] | [2]

COC(=O)C(C)Oc1ccc(Oc2ccc(Cl)cc2Cl)cc1 (stereo unspecified)
active: [2] 20 µM
inactive: [1]

CC(Oc1ccc(Cl)cc1Cl)C(=O)O (stereo unspecified)
inactive: [1] | [2] | [3] | [5] | [8]

Oc1ccccc1-c1ccccc1
active: [15] 68.8 µM | [16] 58.3 µM | [3] 57.9 µM
inactive: [17] | [18] | [5] | [6] | [8]

COP(N)(=O)SC (stereo unspecified)
inactive: [1] | [2] | [3] | [4] | [5] | [7] | [8] | [9] | [10] | [11] | [12] | [13] | [14] | [19]
active: [19] 15 µM
